# According to PubChem BioAssay (EPA / NIEHS):
# Where “and” joins values, the source holds several entries; their conditions need not be identical. Equal entries are not always repeated. Inconclusive results are not listed. The source holds several records for some structures; these can differ, active in one and inactive in another. Calls of active or inactive are those of the source. The calls were made as follows, unless noted: active = hit-call score of the fitted dose curve at least 0.9, where 1 is the maximum; inconclusive = response in the unintended direction; inactive = score below 0.9.
# Tests used:
# [1] = molecular target: Cytochrome P450 2C19 (Homo sapiens) (UniProt P33261); test: NVS_ADME_hCYP2C19: NovaScreen (NVS) CYP450-related Enzyme Activity (ADME) Assay for human CYP2C19 (AID 2283113);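 as to AC50: potency for inhibition seen as loss of fluorescent signal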
# Method in brief: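 Compounds first screened in duplicate at 10 uM, then confirmed in concentration series. Insect-cell-expressed human CYP2C19 turned over a fluorogenic substrate, and fluorescence was read after 1 h. Inhibition taken as signal loss relative to acetonitrile.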
# [2] = molecular target: rat CYP2C13, Cyp2c13 (gene 171521) (UniProt P20814); test: NVS_ADME_rCYP2C13: NovaScreen (NVS) CYP450-related Enzyme Activity (ADME) Assay for rat CYP2C13 (AID 2283121)
# Method in brief: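 Recombinant rat CYP2C13 with fluorogenic substrate, 0.75 h cell-free incubation; primary screen in duplicate at 10 uM, actives followed in concentration series. Fluorescence loss relative to acetonitrile control indicates inhibition.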
# [3] = molecular target: human Acid Phosphatase 1 (ACP1), ACP1 (gene 52) (UniProt P24666); test: NVS_ENZ_hACP1: NovaScreen (NVS) Enzymatic Assay for human Acid Phosphatase 1 (ACP1) (AID 2283136)
# Method in brief: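 Recombinant enzyme expressed in Sf9 cells, tested cell-free; activity read by fluorescence with electrophoretic mobility shift separation of substrate and product, 1.5 h after dosing. Primary screen in duplicate at 25 uM, actives then run in concentration series; loss of signal versus DMSO.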
# [4] = molecular target: rat CYP3A2, Cyp3a2 (gene 266682) (UniProt P05183); test: NVS_ADME_rCYP3A2: NovaScreen (NVS) CYP450-related Enzyme Activity (ADME) Assay for rat CYP3A2 (AID 2283128)
# Method in brief: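 Cell-free rat CYP3A2 enzyme assay with fluorescent substrate, read 0.5 h after dosing. Primary duplicate screen at 10 uM; actives run in concentration-response up to 20 uM, relative to acetonitrile baseline.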
# [5] = molecular target: Cytochrome P450 3A4 (Homo sapiens) (UniProt P08684); test: NVS_ADME_hCYP3A4: NovaScreen (NVS) CYP450-related Enzyme Activity (ADME) Assay for human CYP3A4 (AID 2283110)
# Method in brief: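 Compounds were first screened in duplicate at 10 uM against recombinant CYP3A4 produced in insect cells, then actives were run in concentration series. Enzyme activity was measured by fluorescence after 0.33 hour, with acetonitrile as baseline.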
# [6] = molecular target: rat CYP2A2, Cyp2a2 (gene 24895) (UniProt P15149); test: NVS_ADME_rCYP2A2: NovaScreen (NVS) CYP450-related Enzyme Activity (ADME) Assay for rat CYP2A2 (AID 2283116)
# Method in brief: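 Cell-free recombinant rat CYP2A2 activity with fluorogenic substrate, fluorescence read 0.2 h after dosing. Chemicals screened at 10 uM in duplicate, hits then run in concentration-response up to 20 uM; signal loss versus acetonitrile baseline.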
# [7] = molecular target: rat CYP2A1, Cyp2a1 (gene 24894) (UniProt P11711); test: NVS_ADME_rCYP2A1: NovaScreen (NVS) CYP450-related Enzyme Activity (ADME) Assay for rat CYP2A1 (AID 2283114; active = hit-call score of the fitted dose curve at least 0.9, where 1 is the maximum; inactive = score below 0.9)
# Method in brief: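 Recombinant rat CYP2A1, cell-free, fluorogenic substrate turnover read by fluorescence intensity 0.75 h after dosing. Primary screen at 10 uM in duplicate; actives rerun as concentration-response up to 20 uM; loss of signal versus acetonitrile control.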
# [8] = molecular target: rat CYP2C11, Cyp2c11 (gene 29277) (UniProt P08683); test: NVS_ADME_rCYP2C11: NovaScreen (NVS) CYP450-related Enzyme Activity (ADME) Assay for rat CYP2C11 (AID 2283118)
# Method in brief: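 Cell-free recombinant rat enzyme with fluorescent substrate; readout 0.33 h after dosing, loss of signal versus acetonitrile control. Initial duplicate single-point at 10 uM; actives rerun in concentration series.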
# [9] = tested on: rat CYP2C6, gene 293989; test: NVS_ADME_rCYP2C6: NovaScreen (NVS) CYP450-related Enzyme Activity (ADME) Assay for rat CYP2C6 (AID 2283120)
# Method in brief: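 Cell-free recombinant rat CYP2C6 with fluorogenic substrate, read by fluorescence 1 h after dosing; acetonitrile as negative control. Primary screen at 10 uM in duplicate, actives then in concentration-response up to 20 uM.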
# [10] = molecular target: rat CYP2D2, Cyp2d26 (gene 25053) (UniProt P10634); test: NVS_ADME_rCYP2D2: NovaScreen (NVS) CYP450-related Enzyme Activity (ADME) Assay for rat CYP2D2 (AID 2283124)
# Protocol: NVS_ADME_rCYP2D2 is a biochemical, single-readout assay that uses extracted gene-proteins in a cell-free assay. Measurements were taken 0.75 hour after chemical dosing in a 96-well plate.NVS_ADME_rCYP2D2 is one of one assay component(s) measured or calculated from the NVS_ADME_rCYP2D2 assay. It is designed to make measurements of enzyme activity, a form of enzyme reporter, as detected with fluorescence intensity signals by Fluorescence technology.Data from the assay component NVS_ADME_rCYP2D2 was analyzed into 1 assay endpoint. This assay endpoint, NVS_ADME_rCYP2D2, was analyzed in the positive analysis fitting direction relative to Acetonitrile as the negative control and baseline of activity. Using a type of enzyme reporter, loss-of-signal activity can be used to understand changes in the enzymatic activity as they relate to the gene Cyp2d2. Furthermore, this assay endpoint can be referred to as a primary readout, because this assay has produced multiple assay endpoints where this one serves a enzymatic activity function. To generalize the intended target to other relatable targets, this assay endpoint is annotated to the cyp intended target family, where the subfamily is xenobiotic metabolism.
# Binding assays used specific radioligands (tritiated, iodinated) with non-radioactive competitive displacement ligands in agonist or antagonist protocols (as indicated) and various reference compounds and inhibitors to titrate specific binding to receptors and transporters. Most enzyme assays (CYPs, kinases, phosphatases, proteases, HDACs) used recombinant protein and specific substrates (fluorescence mostly, some colorimetric and radioactive) and inhibitors, followed by a biochemical separation of substrate and product. All assays for the biochemical HTS were initially run in duplicate at a single concentration (10 uM for CYP450 assays and 25 uM for all others). Assay-chemical combinations meeting a pre-defined threshold (e.g., 30% inhibition and other criteria defined below) were then run in singleton concentration-response format with maximum concentration of 20 uM for CYPs and 50 uM for all others. Each assay was run with positive and negative controls, and concurrent controls on every plate. The follow-up (secondary) screen tested active chemical-pairs in concentration series, as well as a few additional assays not tested in the primary screen, some selected negative inactives, and several cases re-run in the concentration series for confirmatory purposes.
# Chain of rat CYP2D2, Cyp2d26 (gene 25053) (P10634 whole entry, looked up): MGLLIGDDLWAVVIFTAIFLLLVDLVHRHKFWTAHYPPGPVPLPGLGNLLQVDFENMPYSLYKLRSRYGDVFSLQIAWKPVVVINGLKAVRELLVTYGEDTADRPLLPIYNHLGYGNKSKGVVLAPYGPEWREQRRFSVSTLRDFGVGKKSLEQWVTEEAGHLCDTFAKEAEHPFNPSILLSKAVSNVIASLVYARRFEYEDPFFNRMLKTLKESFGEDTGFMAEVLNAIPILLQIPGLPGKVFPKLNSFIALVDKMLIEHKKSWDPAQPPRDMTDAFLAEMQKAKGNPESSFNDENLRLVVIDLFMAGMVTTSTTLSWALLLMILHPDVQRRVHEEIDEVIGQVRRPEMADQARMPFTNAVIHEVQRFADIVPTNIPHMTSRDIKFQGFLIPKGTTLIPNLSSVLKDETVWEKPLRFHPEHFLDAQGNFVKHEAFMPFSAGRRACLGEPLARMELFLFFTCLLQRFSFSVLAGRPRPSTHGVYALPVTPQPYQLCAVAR
# Chain of rat CYP2C11, Cyp2c11 (gene 29277) (P08683 whole entry, looked up): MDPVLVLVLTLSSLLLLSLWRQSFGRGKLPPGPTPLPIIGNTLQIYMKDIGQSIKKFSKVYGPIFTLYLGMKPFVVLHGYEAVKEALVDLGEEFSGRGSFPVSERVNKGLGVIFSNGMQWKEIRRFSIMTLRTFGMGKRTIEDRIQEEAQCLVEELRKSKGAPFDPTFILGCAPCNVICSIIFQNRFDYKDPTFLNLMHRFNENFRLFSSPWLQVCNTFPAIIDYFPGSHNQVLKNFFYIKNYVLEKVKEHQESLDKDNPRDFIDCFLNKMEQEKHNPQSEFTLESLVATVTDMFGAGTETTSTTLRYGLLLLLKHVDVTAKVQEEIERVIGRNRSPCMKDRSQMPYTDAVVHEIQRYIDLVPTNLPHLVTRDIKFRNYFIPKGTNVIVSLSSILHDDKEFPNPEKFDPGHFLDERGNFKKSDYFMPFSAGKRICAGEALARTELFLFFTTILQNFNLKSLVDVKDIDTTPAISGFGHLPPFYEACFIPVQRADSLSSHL
# Chain of rat CYP2A2, Cyp2a2 (gene 24895) (P15149 whole entry, looked up): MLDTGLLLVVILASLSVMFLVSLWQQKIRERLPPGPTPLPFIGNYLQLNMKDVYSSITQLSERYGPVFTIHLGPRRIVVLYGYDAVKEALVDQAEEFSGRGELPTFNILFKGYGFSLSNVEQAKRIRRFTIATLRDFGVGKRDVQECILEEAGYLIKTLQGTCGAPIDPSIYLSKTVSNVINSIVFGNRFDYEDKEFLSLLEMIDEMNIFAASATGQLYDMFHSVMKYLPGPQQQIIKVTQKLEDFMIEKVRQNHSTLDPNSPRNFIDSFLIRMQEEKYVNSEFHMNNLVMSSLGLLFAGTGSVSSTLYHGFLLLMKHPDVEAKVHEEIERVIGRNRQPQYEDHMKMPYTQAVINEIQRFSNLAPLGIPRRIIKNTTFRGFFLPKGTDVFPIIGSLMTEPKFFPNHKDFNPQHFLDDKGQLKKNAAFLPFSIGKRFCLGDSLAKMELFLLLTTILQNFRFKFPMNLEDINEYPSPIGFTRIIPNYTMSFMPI
# Chain of rat CYP3A2, Cyp3a2 (gene 266682) (P05183 whole entry, looked up): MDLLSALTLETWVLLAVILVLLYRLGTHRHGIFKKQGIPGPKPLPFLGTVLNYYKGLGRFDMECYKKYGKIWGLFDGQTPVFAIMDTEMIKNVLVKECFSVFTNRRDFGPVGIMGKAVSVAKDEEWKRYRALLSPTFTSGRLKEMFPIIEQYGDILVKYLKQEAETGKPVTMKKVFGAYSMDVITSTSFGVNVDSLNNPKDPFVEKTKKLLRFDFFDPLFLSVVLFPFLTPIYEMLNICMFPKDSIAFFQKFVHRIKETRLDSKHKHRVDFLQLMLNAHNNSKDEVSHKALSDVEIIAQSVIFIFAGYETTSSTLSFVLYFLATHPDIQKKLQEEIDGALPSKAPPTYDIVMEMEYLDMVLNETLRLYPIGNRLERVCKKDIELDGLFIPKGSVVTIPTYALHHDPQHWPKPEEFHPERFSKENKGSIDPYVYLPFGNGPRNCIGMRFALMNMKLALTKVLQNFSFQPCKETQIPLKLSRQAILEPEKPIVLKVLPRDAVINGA
# Chain of human Acid Phosphatase 1 (ACP1), ACP1 (gene 52) (P24666 whole entry, looked up): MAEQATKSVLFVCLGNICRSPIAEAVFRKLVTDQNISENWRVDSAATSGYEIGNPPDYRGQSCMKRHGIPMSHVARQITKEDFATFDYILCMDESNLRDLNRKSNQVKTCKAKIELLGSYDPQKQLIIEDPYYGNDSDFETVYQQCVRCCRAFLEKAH
# Chain of rat CYP2A1, Cyp2a1 (gene 24894) (P11711 whole entry, looked up): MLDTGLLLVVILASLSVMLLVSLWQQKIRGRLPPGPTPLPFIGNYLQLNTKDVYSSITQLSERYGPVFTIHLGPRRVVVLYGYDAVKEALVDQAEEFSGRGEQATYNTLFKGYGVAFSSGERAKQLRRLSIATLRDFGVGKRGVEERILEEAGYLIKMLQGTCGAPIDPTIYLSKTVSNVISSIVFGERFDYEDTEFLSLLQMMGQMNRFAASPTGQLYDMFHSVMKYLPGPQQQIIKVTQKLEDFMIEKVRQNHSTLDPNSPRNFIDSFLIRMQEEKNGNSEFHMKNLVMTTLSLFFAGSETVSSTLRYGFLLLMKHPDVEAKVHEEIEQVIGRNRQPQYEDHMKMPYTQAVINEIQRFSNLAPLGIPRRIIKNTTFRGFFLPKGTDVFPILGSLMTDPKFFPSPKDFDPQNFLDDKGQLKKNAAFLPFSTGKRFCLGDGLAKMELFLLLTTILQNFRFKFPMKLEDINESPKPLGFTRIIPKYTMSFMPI
# Chain of rat CYP2C13, Cyp2c13 (gene 171521) (P20814 whole entry, looked up): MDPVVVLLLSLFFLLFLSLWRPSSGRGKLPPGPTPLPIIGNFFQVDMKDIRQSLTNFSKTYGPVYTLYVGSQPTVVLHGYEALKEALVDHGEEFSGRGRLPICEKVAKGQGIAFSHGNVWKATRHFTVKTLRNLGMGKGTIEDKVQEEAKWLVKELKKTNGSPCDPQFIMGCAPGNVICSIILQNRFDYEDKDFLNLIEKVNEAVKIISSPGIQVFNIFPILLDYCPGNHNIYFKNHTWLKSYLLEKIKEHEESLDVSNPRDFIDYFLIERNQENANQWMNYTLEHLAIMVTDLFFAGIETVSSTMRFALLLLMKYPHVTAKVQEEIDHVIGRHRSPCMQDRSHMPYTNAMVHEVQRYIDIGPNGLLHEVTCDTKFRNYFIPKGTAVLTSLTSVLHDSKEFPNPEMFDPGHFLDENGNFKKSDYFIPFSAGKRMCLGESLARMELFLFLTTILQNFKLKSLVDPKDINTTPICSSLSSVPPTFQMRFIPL
# Chain of Cytochrome P450 3A4 (Homo sapiens) (P08684 whole entry, looked up): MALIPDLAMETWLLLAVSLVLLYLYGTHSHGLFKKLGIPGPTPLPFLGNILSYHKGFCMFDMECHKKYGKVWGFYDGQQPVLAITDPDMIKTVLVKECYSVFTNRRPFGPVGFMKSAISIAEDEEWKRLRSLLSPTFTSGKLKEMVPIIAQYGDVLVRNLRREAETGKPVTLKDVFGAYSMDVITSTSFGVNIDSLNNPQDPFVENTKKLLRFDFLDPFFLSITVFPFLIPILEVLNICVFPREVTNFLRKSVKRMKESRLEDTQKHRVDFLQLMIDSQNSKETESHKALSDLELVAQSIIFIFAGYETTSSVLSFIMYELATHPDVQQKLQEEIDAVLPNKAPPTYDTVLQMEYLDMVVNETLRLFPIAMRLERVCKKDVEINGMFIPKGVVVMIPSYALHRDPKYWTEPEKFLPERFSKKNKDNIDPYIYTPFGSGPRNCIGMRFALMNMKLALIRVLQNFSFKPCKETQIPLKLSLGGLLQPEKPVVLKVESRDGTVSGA
smiles,measurement,setting,value
CCCN(CCC)C(=O)SCC,AC50,[1],8.68 µM (active)
same,outcome,[1],inactive
S=C(S)NCCNC(=S)S.[Mn+2].[S-]C([S-])=NCCN=C([S-])[S-].[Zn+2],outcome,[1],inactive
same,outcome,[2],inactive
same,AC50,[3],4.22 µM (active) and 4.27 µM (active)
CSC(=O)c1cccc2nnsc12,AC50,[1],3.95 µM (active)
same,AC50,[4],1790 nM (active)
CCCCC(CC)CN1C(=O)C2C3C=CC(C3)C2C1=O (stereo unspecified),AC50,[5],3 µM (active)
same,AC50,[1],8.18 µM (active)
same,AC50,[4],6870 nM (active)
CCOC(=O)[C@H](C)Oc1ccc(Oc2nc3ccc(Cl)cc3o2)cc1,outcome,[1],inactive
same,AC50,[6],10 µM (active)
CCCCCOC(=O)COc1cc(N2C(=O)C3=C(CCCC3)C2=O)c(F)cc1Cl,AC50,[1],4.42 µM (active)
same,outcome,[7],inactive
Oc1ccc(C(c2ccc(O)cc2)C(Cl)(Cl)Cl)cc1,AC50,[5],7.75 µM (active)
same,AC50,[1],1.03 µM (active)
same,AC50,[7],1.29 µM (active)
same,AC50,[6],1.02 µM (active)
same,AC50,[8],0.188 µM (active)
same,AC50,[9],2570 nM (active)
same,AC50,[2],883 nM (active)
same,AC50,[10],2740 nM (active)
same,AC50,[4],2700 nM (active)
COc1nc(C)nc(NC(=O)NS(=O)(=O)c2ccccc2OCCCl)n1,AC50,[1],0.0177 µM (active)
CCCOC(=O)c1ccc(C(=O)OCCC)nc1,AC50,[1],6.74 µM (active)
CCN(Cc1c(F)cccc1Cl)c1c([N+](=O)[O-])cc(C(F)(F)F)cc1[N+](=O)[O-],AC50,[1],10 µM (active)
same,AC50,[4],4040 nM (active)
C#C[C@]1(O)CC[C@H]2[C@@H]3CCC4=CC(=O)CC[C@@H]4[C@H]3CC[C@@]21CC,AC50,[1],1.24 µM (active)
Cc1nn(C)c(Oc2ccccc2)c1C=NOCc1ccc(C(=O)OC(C)(C)C)cc1,AC50,[1],3.32 µM (active)
same,outcome,[6],inactive
same,outcome,[2],inactive
CC(C)(c1ccc(O)cc1)c1ccc(O)cc1,AC50,[7],4.1 µM (active) [middle of 4 runs]
same,AC50,[6],2.98 µM (active) [middle of 4 runs]
same,AC50,[8],1.16 µM (active) [middle of 4 runs]
same,AC50,[2],4.5 µM (active) [middle of 4 runs]
same,AC50,[4],8050 nM (active)
O=C(c1ccc(O)cc1O)c1ccc(O)cc1O,AC50,[5],5.88 µM (active)
same,AC50,[1],6.3 µM (active)
CCCCC(CC)COC(=O)c1ccccc1C(=O)O (stereo unspecified),AC50,[1],7.13 µM (active)
CN(C)C(=O)Nc1ccc(Cl)c(Cl)c1,AC50,[7],0.316 µM (active)
COC(=O)CSc1cc(N=c2sc(=O)n3n2CCCC3)c(F)cc1Cl,outcome,[10],inactive
C#CCOC(=O)[C@@H](C)Oc1ccc(Oc2ncc(Cl)cc2F)cc1,AC50,[1],1.5 µM (active)
same,outcome,[7],inactive
same,AC50,[8],1.1 µM (active)
same,AC50,[9],310 nM (active)
CCCCOC(=O)[C@@H](C)Oc1ccc(Oc2ccc(C(F)(F)F)cn2)cc1,outcome,[1],inactive
C=CCOC(Cn1ccnc1)c1ccc(Cl)cc1Cl (stereo unspecified),AC50,[1],0.062 µM (active)
same,AC50,[7],0.187 µM (active)
same,AC50,[6],0.0175 µM (active)
same,AC50,[8],0.463 µM (active)
same,AC50,[9],452 nM (active)
same,AC50,[10],125 nM (active)
same,AC50,[4],874 nM (active)
CC(=O)[C@H]1CC[C@H]2[C@@H]3CCC4=CC(=O)CC[C@]4(C)[C@H]3CC[C@]12C,AC50,[5],5.46 µM (active) and 2.77 µM (active)
same,AC50,[1],2.46 µM (active) and 4.48 µM (active) and 6.21 µM (active)
same,AC50,[6],3.07 µM (active) and 7.82 µM (active) and 6.94 µM (active)
same,AC50,[8],3.08 µM (active) and 6.76 µM (active)
CC(C)(C)[C@@H](O)[C@@H](Cc1ccc(Cl)cc1)n1cncn1,AC50,[5],2.68 µM (active)
same,AC50,[1],0.172 µM (active)
same,AC50,[7],1.7 µM (active)
same,AC50,[6],0.0348 µM (active)
same,AC50,[8],2.05 µM (active)
same,AC50,[2],370 nM (active)
same,AC50,[4],4880 nM (active)
CCCCCCC(C)OC(=O)COc1nc(F)c(Cl)c(N)c1Cl (stereo unspecified),AC50,[5],7.6 µM (active)
same,AC50,[1],4.62 µM (active)
same,outcome,[6],inactive
CC(=O)S[C@@H]1CC2=CC(=O)CC[C@]2(C)[C@H]2CC[C@@]3(C)[C@@H](CC[C@@]34CCC(=O)O4)[C@H]12,AC50,[1],6.12 µM (active)
CCCCOC(=O)C(C)Oc1ccc(Oc2ccc(C(F)(F)F)cn2)cc1 (stereo unspecified),outcome,[1],inactive
same,AC50,[6],1.17 µM (active)
O=C(O)C1(C(=O)Nc2ccc(Cl)cc2Cl)CC1,AC50,[3],39.2 µM (active)
S=C([S-])NCCNC(=S)[S-].[Mn+2],AC50,[1],5.86 µM (active)
same,AC50,[2],10000 nM (active)
CC(C)CCCCCCc1ccc(O)cc1,AC50,[1],2.75 µM (active)
CCC(O)=C1C(=O)CC(C(=O)O)CC1=O (stereo unspecified),outcome,[5],inactive
CC1(C)C(C=C(Cl)Cl)C1C(=O)OCc1cccc(Oc2ccccc2)c1 (stereo unspecified),outcome,[1],inactive
N#CSCSc1nc2ccccc2s1,AC50,[1],4.76 µM (active)
same,AC50,[8],9.17 µM (active)
same,AC50,[4],7060 nM (active)
CCOC(=O)C(C)Oc1ccc(Oc2nc3ccc(Cl)cc3o2)cc1 (stereo unspecified),AC50,[1],10 µM (active)
same,AC50,[6],2 µM (active)
CCCCOCCOCCOCc1cc2c(cc1CCC)OCO2,AC50,[1],1.73 µM (active)
same,outcome,[7],inactive
same,AC50,[8],7.57 µM (active)
same,AC50,[9],6420 nM (active)
same,outcome,[10],inactive
same,AC50,[4],4850 nM (active)
COC(=O)c1ccccc1C(=O)O,AC50,[1],5.84 µM (active)
same,outcome,[7],inactive
CCOC(=O)NCCOc1ccc(Oc2ccccc2)cc1,AC50,[1],0.816 µM (active)
CCNc1nc(N)nc(Cl)n1,outcome,[6],inactive
